The full ranking holds about 33,000 sequences; the median of “e-score” is about -0.05, and the highest 2% start at about 0.38. This excerpt belongs to a sample that is enriched for the highest values.

The target in the assay is T1, SIX1-Q177R homeodomain (human, UniProt Q15475 108-198, Q177R).
T1 sequence: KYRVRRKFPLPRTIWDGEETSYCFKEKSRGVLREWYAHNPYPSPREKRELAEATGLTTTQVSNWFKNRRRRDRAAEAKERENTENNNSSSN
The assay is described as follows: universal protein binding microarray; Universal all-10-mer PBM (8x60K, AMADID 030236), 300 nM GST-tagged protein, Alexa Fluor 488 anti-GST; buffer, salt, pH and temperature not stated (as in Berger); high values mean tight binding. Particulars: protein: ivt; tags: N-terminal GST; dsDNA, one strand shown. In outline:
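Binding was expressed as 8-mer E-scores calculated with the Universal PBM Analysis Suite. The GST-tagged homeodomains, made by in vitro transcription/translation, were applied in duplicate at 300 nM final concentration to universal 'all 10-mer' protein binding microarrays (8×60K format).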
TACTCCGA: the binding signal came out at 0.211 ± 0.0155 E-score.

Consider GTCACCGA, for which the binding signal worked out at 0.175 ± 0.0101 E-score.

GACCCGCC: the binding signal is 0.18 ± 0.0248 E-score.

ACCCCGAA: the binding signal worked out at 0.228 ± 0.0524 E-score.

CACGCAGG: the binding signal came to 0.264 ± 0.016 E-score.

As for GAACCCCC, the binding signal worked out at 0.244 ± 0.0572 E-score.

Regarding CGATCCAC, the binding signal was found to be 0.2384 ± 0.00175 E-score.

For GCACAACA, the binding signal was found to be 0.156 ± 0.0323 E-score.

Consider CACCCCAG, for which the binding signal turned out to be 0.36 ± 0.0234 E-score.

Consider AACACCGC, for which the binding signal is 0.47579 ± 0.000382 E-score.

Regarding ATACCGCA, the binding signal came out at 0.179 ± 0.00528 E-score.

For the sequence CTTGTGTA, the binding signal is 0.154 ± 0.0563 E-score.

As for TCGACACA, the binding signal is 0.188 ± 0.0429 E-score.

Consider CCCTAGTC, for which the binding signal turned out to be 0.167 ± 0.0143 E-score.

For ACCTAACA, the binding signal came to 0.203 ± 0.0209 E-score.

CACCACCA: the binding signal is 0.329 ± 0.0106 E-score.

Turning to GTGTCCAA, the binding signal was found to be 0.419 ± 0.0151 E-score.

With CGGAGTAC, the binding signal came out at 0.229 ± 0.00578 E-score.

Regarding CACGTGCA, the binding signal was 0.218 ± 0.0109 E-score.

As for TGTATCAA, the binding signal amounted to 0.158 ± 0.0316 E-score.

Turning to TAAACACA, the binding signal was 0.214 ± 0.0172 E-score.

For the sequence CGTCACAC, the binding signal is 0.288 ± 0.0273 E-score.

For GAGTGTAC, the binding signal came out at 0.419 ± 0.00767 E-score.

Turning to CCAACACA, the binding signal was 0.163 ± 0.0809 E-score.

On to GTGTAATA, for which the binding signal turned out to be 0.451 ± 0.00861 E-score.

On to CCCCGCCG, for which the binding signal amounted to 0.241 ± 0.0442 E-score.

Take ACACATAT: the binding signal was determined as 0.239 ± 0.0295 E-score.

CGGTGTAA: the binding signal worked out at 0.481 ± 0.0071 E-score.

On to ACACTGAC, for which the binding signal worked out at 0.381 ± 0.0072 E-score.

As to ACCCCCCG, the binding signal worked out at 0.329 ± 0.0392 E-score.

Take CATACACC: the binding signal turned out to be 0.4625 ± 0.00144 E-score.

Turning to AACACTGT, the binding signal is 0.3445 ± 0.00205 E-score.

Take TAGCGACA: the binding signal worked out at 0.172 ± 0.00519 E-score.

Consider ACCCGCGG, for which the binding signal was 0.171 ± 0.0326 E-score.

With AACCCCGT, the binding signal was 0.174 ± 0.0274 E-score.

Regarding ATAGTGTA, the binding signal came to 0.391 ± 0.0352 E-score.

For the sequence ATACTACA, the binding signal amounted to 0.257 ± 0.011 E-score.

As to GGCGGATA, the binding signal turned out to be 0.22 ± 0.0151 E-score.

Turning to CTGACTCC, the binding signal turned out to be 0.2326 ± 0.00123 E-score.

Consider GGATACCC, for which the binding signal worked out at 0.403 ± 0.00919 E-score.

For CGCAATAC, the binding signal was 0.276 ± 0.0226 E-score.

In the case of CACTCTGA, the binding signal is 0.239 ± 0.0406 E-score.

With AGGGTCGG, the binding signal came out at 0.172 ± 0.00622 E-score.

As for AGTGTGAA, the binding signal was determined as 0.276 ± 0.021 E-score.

Regarding ATACACAG, the binding signal is 0.187 ± 0.0325 E-score.

For ACTAGGAG, the binding signal stood at 0.219 ± 0.0299 E-score.

Regarding CACGCGGG, the binding signal stood at 0.241 ± 0.00761 E-score.

Turning to ACACGCAG, the binding signal came to 0.391 ± 0.00589 E-score.

As to CCCCCAAC, the binding signal amounted to 0.17 ± 0.0237 E-score.

Take CCCCCGGA: the binding signal is 0.263 ± 0.00617 E-score.

Take ACCCCGGT: the binding signal was 0.298 ± 0.00305 E-score.

Consider CACTCTTA, for which the binding signal stood at 0.164 ± 0.0568 E-score.

In the case of AGTTGGGG, the binding signal is 0.16 ± 0.00841 E-score.

Consider AGGTGTAT, for which the binding signal turned out to be 0.441 ± 0.0169 E-score.

As for GCGATCCC, the binding signal worked out at 0.182 ± 0.0137 E-score.

Consider CCAGCTGG, for which the binding signal stood at 0.263 ± 0.0674 E-score.

As for AGGGTAAG, the binding signal stood at 0.152 ± 0.023 E-score.

CACGAAGA: the binding signal amounted to 0.183 ± 0.0282 E-score.

On to ACACGGGA, for which the binding signal came to 0.411 ± 0.00748 E-score.

As for CCCTTCTA, the binding signal is 0.177 ± 0.0196 E-score.

As for ACGCGGGC, the binding signal was determined as 0.164 ± 0.0117 E-score.

On to CACCAACA, for which the binding signal turned out to be 0.377 ± 0.0268 E-score.

ATGGGGTG: the binding signal was found to be 0.342 ± 0.0155 E-score.

As to CGACAACA, the binding signal was 0.245 ± 0.0238 E-score.

With CCCCTACC, the binding signal was 0.237 ± 0.0383 E-score.

For CACACCAG, the binding signal is 0.416 ± 0.029 E-score.

Take ACACTCGG: the binding signal was found to be 0.408 ± 0.0187 E-score.

For the sequence AGATACCT, the binding signal came to 0.179 ± 0.011 E-score.

Take CGCACACG: the binding signal was 0.24 ± 0.0245 E-score.

For the sequence ACAAGGTG, the binding signal amounted to 0.264 ± 0.0157 E-score.

In the case of GTGTACAC, the binding signal is 0.4741 ± 0.00152 E-score.

In the case of CGGGTGCA, the binding signal was 0.238 ± 0.0106 E-score.

ATGGACAC: the binding signal was 0.419 ± 0.00799 E-score.

In the case of GAGGGTAC, the binding signal is 0.183 ± 0.0122 E-score.

With GTTGTGTA, the binding signal amounted to 0.255 ± 0.0169 E-score.

As to CAGAGCAC, the binding signal is 0.19 ± 0.0352 E-score.

Turning to AAACCCTA, the binding signal came to 0.157 ± 0.0426 E-score.

With ACCAGAAT, the binding signal came out at 0.161 ± 0.0505 E-score.

For ACACTTAC, the binding signal came out at 0.378 ± 0.013 E-score.

For the sequence CGGCTGAC, the binding signal was 0.174 ± 0.0351 E-score.

ACCGAATG: the binding signal is 0.173 ± 0.0343 E-score.

For CACTCTGG, the binding signal was 0.187 ± 0.00384 E-score.

As for ACCCTTAC, the binding signal was 0.158 ± 0.0125 E-score.

As to CACAGACA, the binding signal came to 0.155 ± 0.0227 E-score.

In the case of ACCCCTGG, the binding signal turned out to be 0.163 ± 0.00865 E-score.

With AACACTAC, the binding signal turned out to be 0.381 ± 0.0184 E-score.

The record behind these values is PMC10668032, “Altered binding affinity of SIX1-Q177R correlates with enhanced WNT5A and WNT pathway effector expression in Wilms tumor”.
